# Compounds with a hit are over-represented: about 10% of the library has one in this group of screens.
# JMJD2A Tudor inh – blocks the human JMJD2A Tudor domain; AlphaScreen JMJD2A-Tudor / H3K4me3 peptide binding; Potency, µM (top dose mostly 114 µM), most hits filed as inhibitors; 4.4% of 390,000 active; AID 504339; O75164; further: nearly all actives have a fitted effect of over 50% in size
# Six1-Eya2 inh – Six1/Eya2 interaction inhibition; 0.56% of 360,000 active; activity change, % (concentration not given with the values); Q15475+O00167; AID 651725; AlphaScreen GST-Six1/His-Eya2 binding, biochemical; active compounds read low; in the data active means activity change below about -65%; inconclusive means mostly about -30% to -63%
# Target sequence (O00167 whole entry, looked up): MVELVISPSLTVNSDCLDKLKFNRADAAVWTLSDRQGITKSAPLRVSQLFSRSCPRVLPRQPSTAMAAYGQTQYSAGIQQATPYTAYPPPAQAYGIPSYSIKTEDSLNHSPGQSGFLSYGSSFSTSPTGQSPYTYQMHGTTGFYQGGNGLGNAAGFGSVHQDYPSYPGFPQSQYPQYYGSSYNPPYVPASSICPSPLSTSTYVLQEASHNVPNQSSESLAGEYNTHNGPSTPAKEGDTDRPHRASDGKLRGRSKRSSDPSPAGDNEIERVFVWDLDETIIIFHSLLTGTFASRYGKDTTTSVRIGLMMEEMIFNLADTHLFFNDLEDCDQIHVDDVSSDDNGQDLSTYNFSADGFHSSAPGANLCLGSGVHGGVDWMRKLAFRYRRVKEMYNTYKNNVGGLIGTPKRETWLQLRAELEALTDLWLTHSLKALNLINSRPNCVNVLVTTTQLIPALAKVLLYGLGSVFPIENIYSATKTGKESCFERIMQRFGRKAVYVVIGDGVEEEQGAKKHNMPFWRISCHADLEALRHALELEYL
# Target sequence (Q15475 whole entry, looked up): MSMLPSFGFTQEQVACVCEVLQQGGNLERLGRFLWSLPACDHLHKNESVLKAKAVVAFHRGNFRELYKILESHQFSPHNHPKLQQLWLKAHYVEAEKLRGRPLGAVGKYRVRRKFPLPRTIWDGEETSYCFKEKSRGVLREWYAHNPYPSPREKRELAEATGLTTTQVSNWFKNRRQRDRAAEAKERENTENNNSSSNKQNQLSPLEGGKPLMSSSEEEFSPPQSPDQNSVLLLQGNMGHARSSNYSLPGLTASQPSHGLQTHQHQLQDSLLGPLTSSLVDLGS
#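 GST-Six1 + His-Eya2 (5X stock: 250/500 nM); Tris pH 8.0, 300 mM NaCl, 0.05% BSA, 0.02% Tween 20; GSH donor/Ni acceptor beads; 1 h 37 °C dark; AlphaScreen readout.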
# HP1b binding inh – HP1-beta chromodomain-methylated histone interaction inhibition; P83916; AlphaScreen HP1-beta / biotin-H3K9me3 peptide binding; Potency, µM (doses to about 114 µM), usual class: inhibitors; 0.56% of 390,000 active; AID 540317; further: nearly all actives have a fitted effect of over 70% in size
#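 Compound inhibition of the preformed complex between 50 nM HP1-beta and 50 nM biotinylated H3K9me3 peptide was read by AlphaScreen. Buffer was PBS pH 7.4 with 0.01% Tween-20. Incubations ran 30 min at room temperature, with 10 ug/mL donor/acceptor beads.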
# BAZ2B block – BAZ2B (human) inhibition; Q9UIF8; AlphaScreen BAZ2B-H3K14Ac peptide displacement; Potency, µM (doses to about 114 µM), hits mostly inhibitors; 4.4% of 360,000 active; further: nearly all actives have a fitted effect of over 60% in size
#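 Complex of BAZ2B and biotin-H3K14Ac (50 nM apiece) forms over 30 min at RT, then faces library compounds up to 110 uM for another 30 min; AlphaScreen beads added, 20 min dark incubation, luminescence read.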
# CtBP-E1A inh – blocks the CtBP interaction with E1A; AlphaScreen GST-E1A/His-CtBP binding, 1536-well; active compounds read low; 0.49% of 340,000 active; AID 651724; activity change, % (test concentration not listed); in the data active means activity change below about -65%; inconclusive means mostly about -30% to -63%
#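 In 5 uL wells, 23 nL compound meets equimolar GST-E1A and His-CtBP (5X stock 125 nM each) for 2 h, 37 °C. Beads (5X, 50 ug/mL) then 1 h, 37 °C, dark.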
# G9a block – G9a (human) methyltransferase inhibition; Potency, µM (highest dose often 102 µM), usual class: inhibitors; G9a H3K9 monomethylation, AlphaScreen, 2 h; Q96KQ7; 8.8% of 350,000 active; further: nearly all actives have a fitted effect of over 75% in size
#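 G9a (20 nM) was preincubated 15 min with compound, then reacted 2 h at room temperature with 500 nM biotin-H3K9 peptide and 20 µM SAM. Monomethyl-H3K9 detected by AlphaScreen using anti-H3K9me1 antibody.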
# Hits are given with their value; i = inactive; ? = inconclusive; nt = no result shown; [ ] = another dose, or the depositor's remark. Unless noted, the call rests on the fitted dose curve; in most records, active means well fitted inhibition curve with a large enough effect; inconclusive means small, poorly fitted or top-dose-only effect; inactive means no such curve, though single readings can be large or run the other way.
SMILES,JMJD2A Tudor inh,Six1-Eya2 inh,HP1b binding inh,BAZ2B block,CtBP-E1A inh,G9a block
COc1ccc(OCC(=O)OCC(=O)Nc2ccc3[nH]c(=O)[nH]c3c2)cc1,i,i,i,i,i,8.91µM
COc1cc(C(=S)N2CCOCC2)ccc1OC(=O)c1ccccc1,i,i,i,i,i,39.8µM
NC(=O)c1cc2ccccc2o/c1=N/NC(=O)c1ccccc1,i,i,i,i,i,i
COc1cc(/C=N/n2c(-c3ccccc3)n[nH]c2=S)cc(OC)c1O,3.2µM,i,i,i,i,0.71µM
CC1(C)CNc2cc(N)ccc2S1,45µM,i,?,45µM,i,3.5µM
CC1=C(C(=O)Nc2ccccc2)C(c2cccc(O)c2)n2nc(-c3ccccc3Cl)nc2N1 (stereo not given),i,nt,i,i,nt,i
CC(C)Oc1ccc(CNC(=O)Cn2ccc3cc(S(=O)(=O)N4CCCC4)ccc32)cc1,i,i,i,i,i,i
O=C1Nc2ccccc2C1=Nc1ccc(S(=O)(=O)Nc2nccs2)cc1,56µM,?,i,i,i,?
OC(COc1ccc(Br)cc1)Cn1ccnc1 (stereo not given),i,i,i,i,i,79µM
O=C(NNc1ccccc1[N+](=O)[O-])Nc1ccc(F)cc1F,i,i,i,i,i,32µM
Cc1noc(-c2ccc(NCc3ccccc3)c([N+](=O)[O-])c2)n1,i,nt,i,i,nt,i
CC(=O)Nc1ccc(S(=O)(=O)NCCc2cc3ccc(C)c(C)c3[nH]c2=O)cc1,i,i,i,i,i,i
O=C(COc1ccc(Cl)cc1Cl)NCCN1CCCCC1,nt,i,nt,nt,i,nt
COc1ccc(C(=S)N2CCOCC2)cc1OC(=O)c1ccccc1Cl,?,i,?,i,i,11µM
O=[N+]([O-])c1cccnc1N1CCC(c2cc(-c3ccc(Cl)cc3)n[nH]2)CC1,25.1µM,?,?,50.1µM,i,8.91µM
CCOc1ccc(S(=O)(=O)c2cn(Cc3ccccc3C)c3ccc(OC)cc3c2=O)cc1,i,nt,i,i,nt,i
Cc1c(Cl)cccc1Nc1nn2c(=O)c3ccc(C(=O)N(C)Cc4ccccc4)cc3nc2s1,i,nt,i,i,nt,i
CCOC(=O)N1CCN(CC(=O)NC(=O)Nc2ccc3c(c2)OCCO3)CC1,i,i,i,i,i,50µM
COCCCNC(=O)C[C@H]1C[C@H](C(=O)N2CCOCC2)[C@@]2(CCC3CCCC3)c3[nH]c4cc(-c5ccco5)ccc4c3CCN2C1=O,79µM,i,?,nt,i,nt
Cc1cccn2cc(CCNS(=O)(=O)c3cccc([N+](=O)[O-])c3)nc12,i,i,i,i,i,nt
C/C(=N\NC(=S)Nc1cccc(C)c1)c1ccco1,?,i,?,i,i,nt
CCCn1c(=O)c2sccc2n2c(CCCC(=O)N3CCN(c4ccccc4OC)CC3)nnc12,i,nt,i,i,nt,i
CC1(C)Oc2ccc(C#N)cc2[C@@H](OC2=CC(=O)CC2)[C@@H]1O,nt,nt,nt,nt,nt,i
c1ccc(CN2CCC(N3CCN(Cc4ccc5c(c4)OCO5)CC3)CC2)cc1,i,i,i,i,i,i
O=C(NNS(=O)(=O)c1ccc(Cl)cc1)c1cccc(S(=O)(=O)N2CCOCC2)c1,i,i,i,i,nt,?
SMILES,JMJD2A Tudor inh,Six1-Eya2 inh,HP1b binding inh,BAZ2B block,CtBP-E1A inh,G9a block
C[C@@H](C(=O)Nc1ccc2ccccc2c1)[C@@H]1C[C@@]1(C)[C@@H](NC(=O)c1cnccn1)c1ccccc1,i,i,i,i,i,50µM
O=C(O)c1[nH]c2ccccc2c1C(c1c(F)cccc1Cl)c1c(C(=O)O)[nH]c2ccccc12,i,i,i,i,nt,?
COc1cccc2sc(NN)nc12,?,i,?,nt,i,31.6µM
Cc1ccc2nc(-c3ccc(O)cc3)c(Nc3ccc4c(c3)OCCO4)n2c1,i,i,i,i,i,8.9µM
COC(=O)N/N=C/c1cc(C)n(-c2ccc(Br)cc2)c1C,i,i,?,44.7µM,i,nt
CCCCn1c(N)c(N(CC)C(=O)c2ccc(N3CCCC3=O)cc2)c(=O)[nH]c1=O,i,i,i,i,i,50µM
COc1ccc(NC(=S)N(CCCN2CCOCC2)Cc2cn(C)c3ccccc23)cc1OC,i,i,i,?,i,50µM
Cc1ccc(NC(=O)Cn2c(=O)c(CNc3ccccc3)cc3cc4c(cc32)OCCO4)cc1,i,nt,i,i,nt,i
CCOC(=O)C1/C(=N\O)CC(C)(O)C(C(=O)OCC)C1c1ccc(N(C)C)cc1 (stereo not given),i,i,i,79µM,i,18µM
c1ccc(-c2nnc(SCc3nc4ccccc4[nH]3)n2Cc2ccco2)nc1,?,?,i,?,?,50.1µM
COc1ccc(NC(=O)COc2ccc3c(C)cc(=O)oc3c2)cc1S(=O)(=O)N1CCCCC1,i,i,i,i,i,11µM
COc1ccc(S(=O)(=O)n2nc(-c3ccco3)nc2NCc2ccc(C(C)C)cc2)cc1,i,nt,i,i,nt,i
COc1ccc(-c2nnc(SCc3cccc(C)c3)n2N)cc1,i,i,i,i,i,i
Cc1noc(C)c1-c1ccc2ncnc(NCc3ccc(C(F)(F)F)o3)c2c1,i,nt,nt,nt,nt,nt
Cn1c(SCC(=O)NNC(=S)Nc2ccccc2)nnc1-c1ccncc1,nt,nt,nt,i,nt,71µM
Brc1ccc(-c2nn3c(-c4ccccn4)nnc3s2)o1,14µM,-77,i,18µM,-78,20µM
CCC(=O)N1CCc2cc(S(=O)(=O)NC(C(=O)NCc3ccccc3Cl)C(C)C)ccc21 (stereo not given),i,nt,i,nt,nt,i
CN1CCN(c2ncc3nc(-c4cccc(C#N)c4)c(=O)n(C[C@H]4CCCO4)c3n2)CC1,nt,nt,nt,nt,nt,i[0.501 µM]
COc1ccccc1N1CCN(c2nc(N)c(C#N)c(CC#N)c2C#N)CC1,?,i,i,i,i,50µM
COc1ccc(Cn2nnnc2C(C(C)C)N2CCN(c3ccccc3OC)CC2)cc1 (stereo not given),i,i,i,i,i,i[12.7 µM]
O=C1CC(c2ccco2)=Nc2ccccc2N1,i,i,i,i,i,?
COc1cc(C=C2C(=O)C=CC2=O)ccc1O,nt,-74,nt,nt,i,nt

# From PubChem BioAssay
